Data on 40 compounds can be found in PubChem BioAssay (NCATS).

Inconclusive results are not listed. Entries that show only a call come without a potency. Activity calls are given as the source filed them. The call rests on the fitted dose curve; in most records, active means well fitted inhibition curve with a large enough effect; inconclusive means small, poorly fitted or top-dose-only effect; inactive means no such curve, though single readings can be large or run the other way.
Potency means the concentration at half of the fitted maximal effect.

The experiment is described as follows: qHTS assay for measurement of the activity of small molecule inhibitors on Zika virus induced Caspase-3 activity in human iPSC derived neural progenitor cells (hNPCs) (AID 1224857). Further: nearly all actives have a fitted effect of over 65% in size. The note with it: hNPCs ZIKV-induced caspase-3/7, Caspase-Glo luminescence, 6 h; series mostly up to 45.7 µM. The text has this: National Center for Advancing Translational Sciences [NCATS]
Johns Hopkins University School of Medicine
Increase in the Caspase-3 activity indicates an activation of apoptosis cell death pathway caused by Zika virus infection in certain types of neuronal cells including human neural progenitor cells (hNPCs), astrocytes, and astrocytoma cell line (SNB-19). This cell-based caspase-3 activity assay measures the increased caspase-3 activity in the human iPSC derived neural progenitor cells (hNPCs) after a 6-hour Zika virus infection with a luminescence readout. A decrease in the luminescence signal in this assay by small molecule treatment indicates an inhibitory effect of that small molecule on the Zika virus induced caspase-3 activity that may correlate with its effect on reduction of Zika virus caused cell death.
The medium for hNPCs consists of DMEM/F12, N2 supplement (ThermoFisher, Cat.# 17502048), NEAA (ThermoFisher, Cat. # 11140050), 2 ug/ml heparin, 2 uM cyclopamine, and B27 (ThermoFisher, Cat. # 17504044). A Caspase-Glo 3/7 assay kit (catalog number G8092; Promega, Madison, WI) was used to detect caspase-3 activity induced by Zika virus infection in human cells. The reagent mixture was reconstituted as described in the protocol from the manufacturer. Polystyrene tissue culture treated and PDL coated white plates were obtained from Greiner Bio-One (Monroe, NC). Cells were seeded in 384- or 1536-well assay plates and cultured at 37 C with 5% CO2 for 16 to 20 hours. The typical cell seeding density in the 1536-well plate assay is 350 cells/well in 3 ul medium for hNPCs in tissue culture treated plates. Compounds were added to cells and incubated for one hour before addition of ZIKV solution to cells (2 FFU/cell). After incubation at 37 C with 5% CO2 for 6 hours, the reagent mixture of Caspase-Glo 3/7 assay kit was added to each well, followed by incubation at room temperature for 30 minutes. The luminescence intensity of the assay plates was measured using a ViewLux plate reader (PerkinElmer). Data were normalized by using the cell-containing wells without ZIKV as a negative control (0% induction of caspase 3/7 activity) and wells containing ZIKV infected cells (Caspase-3 activity induced) as a positive control (100% induction of caspase 3 activity). The percentage inhibitions of the increased Caspase-3 activity by small molecule inhibitors were then calculated.
For `CCCCC[C@H](O)C=C[C@H]1[C@H](O)CC(=O)[C@H]1CCCCCCC(=O)O`, the Potency result is “inactive”.

As for `O=c1[nH]nc(OCCCc2ccc(Cl)cc2)c(NCc2cccnc2)c1Br`, the Potency entry is “inactive”.

For the compound `CCOC(=O)[C@@H](N)CCC(=O)N[C@@H](CSCc1ccccc1)C(=O)N[C@@H](C(=O)OCC)c1ccccc1`, the Potency entry was “inactive”.

In the case of `C=CC[N+]1([C@H]2C[C@H]3[C@@H]4CC[C@H]5C[C@H](O)[C@@H](N6CCOCC6)C[C@]5(C)[C@@H]4CC[C@]3(C)[C@H]2OC(C)=O)CCCC1`, the Potency result is “inactive”.

In the case of `Cc1ccc2c(c1)c1c(n2CCc2ccc(C)nc2)CCN(C)C1`, the Potency result was “inactive”.

For `CCc1cccc(CC)c1NC(=O)N1Cc2[nH]nc(NC(=O)c3ccc(N4CCN(C)CC4)cc3)c2C1`, the Potency entry was “inactive”.

In the case of `COc1ccnc(CS(=O)c2nc3ccc(OC(F)F)cc3[nH]2)c1OC` (stereo not given), the Potency entry was “inactive”.

In the case of `C#CCN(C)CC1=Cc2ccccc2Oc2ccccc21`, the Potency result is “inactive”.

On to `Clc1ccc(C2(c3ccc(-c4cn[nH]c4)cc3)CCNCC2)cc1`, for which the Potency entry was “inactive”.

For `COc1ccc(CCN(C)CCCOc2ccc(S(=O)(=O)c3[nH]c4ccccc4c3C(C)C)cc2)cc1OC`, the Potency entry was “inactive”.

For the compound `c1ccc(CNc2nc(N3CCOc4ccccc43)nc3c2CCCC3)cc1`, the Potency result was “inactive”.

Take `Cc1ccc(NC(=O)Nc2cc(C(F)(F)F)ccc2F)cc1Nc1ccc2c(c1)NC(=O)C2=Cc1ccc[nH]1`: the Potency result is “inactive”.

For the compound `COc1ccc(-c2cc(=O)c3c(O)cc(O[C@@H]4O[C@H](CO[C@@H]5O[C@@H](C)[C@H](O)[C@@H](O)[C@@H]5O)[C@@H](O)[C@H](O)[C@@H]4O)cc3o2)cc1O`, the Potency result is “inactive”.

As to `Oc1cc(O)cc(C=Cc2ccc(O)c(O)c2)c1`, the Potency was 23.5 µM (active).

Regarding `CC=C1C2C=C(C)CC1(N)c1ccc(=O)[nH]c1C2` (stereo not given), the Potency entry was “inactive”.

On to `O=C(Nc1ccccc1)Nc1ccc(-c2ccc(C(=O)[C@H]3CCC[C@H]3C(=O)O)cc2)cc1`, for which the Potency entry was “inactive”.

`NC[C@H]1O[C@H](O[C@@H]2[C@@H](O)[C@@H](O[C@H]3O[C@H](CO)[C@@H](O)[C@H](N)[C@@H]3O)[C@H](N)C[C@@H]2N)[C@H](O)[C@@H](O)[C@H]1O`: the Potency entry is “inactive”.

For `CCC(=C(c1ccc(O)cc1)c1ccc(OCCNC)cc1)c1ccccc1`, the Potency entry was “inactive”.

With `O=c1[nH]c(=O)n([C@H]2C[C@@H](O)[C@@H](CO)O2)cc1I`, the Potency entry is “inactive”.

In the case of `C[C@@H](O)[C@H]1C(=O)N2C(C(=O)OCOC(=O)C(C)(C)C)=C(SC3CN(C4=NCCS4)C3)[C@H](C)[C@H]12`, the Potency result is “inactive”.

Consider `CC(C)Oc1cc(Nc2nc(N[C@@H](C)c3ccc(F)cn3)ncc2Cl)[nH]n1`, for which the Potency entry was “inactive”.

As for `C=C1c2cccc(O)c2C(O)=C2C(=O)[C@@]3(O)C(O)=C(C(N)=O)C(=O)[C@@H](N(C)C)[C@@H]3[C@@H](O)[C@H]12`, the Potency entry is “inactive”.

Take `CCC(=C(CC)c1ccc(O)cc1)c1ccc(O)cc1`: the Potency entry is “inactive”.

`CCC(c1ccc(O)cc1)C(CC)c1ccc(O)cc1` (stereo not given): the Potency entry was “inactive”.

On to `CCOC(=O)N1c2ccc(C(F)(F)F)cc2[C@@H](N(Cc2cc(C(F)(F)F)cc(C(F)(F)F)c2)C(=O)OC)C[C@H]1CC`, for which the Potency result was “inactive”.

For `O=[N+]([O-])c1ccc(Nc2ccccc2-c2ccccc2)c2nonc12`, the Potency result is “inactive”.

Turning to `COc1cc(F)c(C(C)C)cc1-c1ccc(C(F)(F)F)cc1CN1C(=O)O[C@H](c2cc(C(F)(F)F)cc(C(F)(F)F)c2)[C@@H]1C`, the Potency entry was “inactive”.

`Cc1cn([C@@H]2C[C@@H](O)[C@H](CO)O2)c(=O)[nH]c1=O`: the Potency result was “inactive”.

For the compound `O=C(Nc1ccc(OC(F)(F)F)cc1)c1sccc1NCc1ccnc2ccccc12`, the Potency was 5.9 µM (active).

As to `COc1ccc2cc1Oc1ccc(cc1)C[C@H]1c3cc(c(OC)cc3CCN1C)Oc1c(OC)c(OC)cc3c1[C@H](C2)N(C)CC3`, the Potency result is “inactive”.

Regarding `COc1ccc(-c2nc3ccc(C4=NNC(=O)CC4C)cc3[nH]2)cc1` (stereo not given), the Potency result is “inactive”.

With `Cn1cc(-c2ccc3nnc(Sc4ccc5ncccc5c4)n3n2)cn1`, the Potency result is “inactive”.

As for `Cc1cc(-c2ncc(CC(=O)Nc3ccc(-c4cnccn4)cn3)cc2C)ccn1`, the Potency result is “inactive”.

Take `O=C(CCCN1CCN(c2ccc(F)cc2)CC1)NC1c2ccccc2CSc2ccccc21` (stereo not given): the Potency result was “inactive”.

As for `Cc1ccc2c(c1)C(=O)[C@]1(O)CCN(c3ccccc3)C1=N2`, the Potency result is “inactive”.

Regarding `CC=C(C(=CC)c1ccc(O)cc1)c1ccc(O)cc1`, the Potency result was “inactive”.

As to `CCC(=O)OCC(=O)[C@@]1(OC(=O)CC)[C@@H](C)C[C@@H]2[C@H]3CCC4=CC(=O)C=C[C@]4(C)[C@@]3(F)[C@@H](O)C[C@@]21C`, the Potency entry is “inactive”.

As for `CC(C)CN(C[C@@H](O)[C@H](Cc1ccccc1)NC(=O)O[C@H]1CO[C@H]2OCC[C@H]21)S(=O)(=O)c1ccc(N)cc1`, the Potency result is “inactive”.

Turning to `CC(NCCc1ccc(O)cc1)C(O)c1ccc(O)cc1` (stereo not given), the Potency result was “inactive”.

As for `CC(O)=C(C#N)C(=O)Nc1ccc(C(F)(F)F)cc1`, the Potency was 1.18 µM (active).
